Results filed as inconclusive are left out. A number with no mark means an inactive call. Calls of active or inactive are those of the source. Calls follow the shape of the dose curve; as a rule, active = well fitted cell-killing curve with a large enough effect; inconclusive = small, poorly fitted or top-dose-only effect, or effect the other way; inactive = flat fitted curve, though single readings scatter.
Assay: S16 Schwann cell viability assay (CellTiter-Glo assay) (AID 624031); also: nearly all actives have a fitted effect of over 70% in size;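 as to activity change, negative = cytotoxicity: cellular ATP luminescence as a viability measure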
Details: S16 rat Schwann cells viability, 24 h; series mostly up to 57.5 µM; activity change, negative = cytotoxicity: at the top concentration
Outline: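 This viability control uses native rat S16 Schwann cells grown in DMEM plus 10% FBS. After a 24 h compound treatment at 37 °C, CellTiter-Glo luminescence reports ATP content, scaled against DMSO-treated and cell-free wells.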
Potency is read from the fitted curve at half-maximal effect.

Structure (SMILES) | activity change, negative = cytotoxicity [%] | Potency
O=C(CCCCCCCCCCCCC1CCCC1)Nc1ccc(S(=O)(=O)c2ccc(NC(=O)CCCCCCCCCCCCC3CCCC3)cc2)cc1 | -17.8 | –
Oc1cc(O)cc(O)c1 | 2.84 | –
NCC(O)CC(=O)O (stereo not given) | -26.1 | –
CN[C@@H]1[C@H](O[C@H]2[C@H](O[C@H]3[C@H](O)[C@@H](O)[C@H](N=C(N)N)[C@@H](O)[C@@H]3N=C(N)N)O[C@@H](C)[C@]2(O)C=O)O[C@@H](CO)[C@H](O)[C@H]1O | -3.09 | –
NC(=O)C1c2ccccc2CCc2ccccc21 | -21.3 | –
CCOC(=O)[C@@H](N)CS | 4.97 | –
COC1=C(OC)C(=O)C(C/C=C(\C)CC/C=C(\C)CC/C=C(\C)CC/C=C(\C)CC/C=C(\C)CC/C=C(\C)CC/C=C(\C)CC/C=C(\C)CC/C=C(\C)CCC=C(C)C)=C(C)C1=O | -3.61 | –
CCCCCCCCCCCCCCCCOCCOCCOCCOCCOCCOCCOCCOCCOCCOCCOCCOCCOCCOCCOCCOCCOCCOCCOCCOCCO | – | 28.7 µM (active)
CS(=O)(=O)c1ccc([C@@H](O)[C@@H](COC(=O)CN)NC(=O)C(Cl)Cl)cc1 | -20.9 | –
CC(=O)Nc1ccc(OC(C)=O)cc1 | 3.89 | –
NC(=S)NS(=O)(=O)c1ccc(N)cc1 | 11.5 | –
COc1cc(S(C)=O)ccc1-c1nc2ncccc2[nH]1 (stereo not given) | -5.34 | –
Cc1nc(NS(=O)(=O)c2ccc(N)cc2)nc(C)c1Br | -25.2 | –
O=C(CCCN1CCN2CCCC2C1)c1ccc(F)cc1 (stereo not given) | 0.522 | –
O=C(O)COc1ccc(CCNS(=O)(=O)c2ccccc2)s1 | -5.5 | –
[O]=[Bi][O]C(=O)[O][Bi]=[O] | 5.57 | –
C=Cc1ccc(S(=O)(=O)O)cc1 | -1.7 | –
Cc1ccccn1 | 1.26 | –
Cc1ncc(C[n+]2csc(CCOP(=O)(O)OP(=O)(O)O)c2C)c(N)n1 | 9.82 | –
CC(=O)Nc1c(I)c(C(=O)O)c(I)c(N(C)C(C)=O)c1I | -13.4 | –

Structure (SMILES) | activity change, negative = cytotoxicity [%] | Potency
O=C(NNCNNC(=O)c1ccncc1)c1ccncc1 | -4.71 | –
CCCCCCCCCCCCOCCCN | -7.77 | –
O=C1[O][Bi][O]c2ccccc21 | 9.75 | –
CC(C)C1=CC2=CC[C@@H]3[C@](C)(CCC[C@@]3(C)C(=O)O)[C@H]2CC1 | -1.88 | –
CC(C)(CO)[C@@H](O)C(=O)NCCC(=O)NCCSSCCNC(=O)CCNC(=O)[C@H](O)C(C)(C)CO | 11.2 | –
O=P(O)(O)OC[C@H](O)CO | 9.55 | –
CC12CCC(C1)C(C)(C)C2=O (stereo not given) | 0.777 | –
CC(C)CCCC(C)NC(C)C (stereo not given) | 21.4 | –
CCCCC(CC)CCC(CC(C)C)OS(=O)(=O)O (stereo not given) | 5.6 | –
O=C(O)CCCC/C=C(\c1ccccc1)c1cccnc1 | -3.31 | –
CC(C)[C@H](N)C(=O)OCC(CO)OCn1cnc2c(=O)[nH]c(N)nc21 (stereo not given in full) | 2.71 | –
CNC(=O)C[C@@H](N)C(=O)N[C@@H](C(=O)N[C@@H]1C(=O)N2[C@@H]1SC(C)(C)[C@@H]2C(=O)O)c1ccc(O)cc1 | -17.4 | –
CC(=O)c1ccc2c(c1)N(CCCN1CCN(CCO)CC1)c1ccccc1S2 | – | 28.7 µM (active)
CNC(=O)c1c(I)c(C(=O)NCC(=O)Nc2c(I)c(C(=O)O)c(I)c(C(=O)NCCO)c2I)c(I)c(N(C)C(C)=O)c1I | -9.81 | –
CCCc1nc(C(C)(C)O)c(C(=O)OCc2oc(=O)oc2C)n1Cc1ccc(-c2ccccc2-c2nn[nH]n2)cc1 | -10.9 | –
O=C(O)c1ccc(NC(=O)[C@H](Cc2ccc(O)cc2)NC(=O)c2ccccc2)cc1 | 5.43 | –
CCCC(CCC)C(=O)OC1C[C@H]2CC[C@@H](C1)[N+]2(C)C (stereo not given in full) | -8.63 | –
CCN(CC)CCOc1ccccc1OC | 0 | –
FC(F)(F)C(F)(F)C(F)(F)C(F)(F)C(F)(F)F | -1.77 | –
C[C@]12CCC(=O)C[C@@H]1CC[C@@H]1[C@@H]2CC[C@]2(C)C=CC[C@@H]12 | -11.9 | –
